# Experimental data: PubChem BioAssay (EPA / NIEHS)
# Inconclusive results are not listed. Active and inactive are the calls of the source. Rule for the calls, unless noted: active = hit-call score of the fitted dose curve at least 0.9, where 1 is the maximum; inactive = score below 0.9.
# Assays:
# [1] = BSK_3C_Proliferation: Cell Proliferation Assessment in the BioMAP Diversity Plus: 3C Assay (AID 2283006); details: primary human endothelial cells (HUVEC);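 for AC50: potency may reflect either rise or fall in cell number versus DMSO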
# Outline: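 Cells (human umbilical vein endothelial, sub-confluent) receive test chemical; after 48 h they are fixed in 10% trichloroacetic acid, stained with 0.1% SRB and read at 560 nm. Activity is referenced to DMSO, fitting increases and decreases.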
# [2] = biological target: Retinoic acid receptor RXR-alpha (Homo sapiens) (UniProt P19793); test: ATG_RXRa_TRANS: Attagene TRANS-FACTORIAL HepG2 Assay for human Retinoid X Receptor alpha (RXRa) (AID 2283012; active = hit-call score of the fitted dose curve at least 0.9, where 1 is the maximum)
# Chain of Retinoic acid receptor RXR-alpha (Homo sapiens) (P19793 whole entry, looked up, the tested form may be a part): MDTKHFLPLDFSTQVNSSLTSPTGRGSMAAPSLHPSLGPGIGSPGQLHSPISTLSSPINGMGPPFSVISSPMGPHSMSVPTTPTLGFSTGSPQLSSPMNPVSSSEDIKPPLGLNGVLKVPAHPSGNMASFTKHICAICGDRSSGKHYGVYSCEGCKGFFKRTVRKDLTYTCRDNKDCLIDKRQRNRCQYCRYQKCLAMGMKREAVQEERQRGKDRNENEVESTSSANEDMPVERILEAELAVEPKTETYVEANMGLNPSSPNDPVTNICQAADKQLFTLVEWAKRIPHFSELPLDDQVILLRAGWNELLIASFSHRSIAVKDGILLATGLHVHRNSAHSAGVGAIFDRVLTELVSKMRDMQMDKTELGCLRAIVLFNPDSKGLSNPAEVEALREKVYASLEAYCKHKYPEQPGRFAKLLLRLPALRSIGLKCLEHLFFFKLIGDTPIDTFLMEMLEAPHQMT
# Outline: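 Measures exogenous chimeric NR-GAL4 activity in transfected HepG2 liver cells after 24 h of dosing. Induced reporter mRNA was detected by RT-PCR with capillary electrophoresis, and gain of signal was analysed against DMSO.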
# [3] = biological target: human Retinoid X Receptor beta (RXRb), RXRB (gene 6257) (UniProt P28702); test: ATG_RXRb_TRANS: Attagene TRANS-FACTORIAL HepG2 Assay for human Retinoid X Receptor beta (RXRb) (AID 2283013; active = hit-call score of the fitted dose curve at least 0.9, where 1 is the maximum)
# Chain of human Retinoid X Receptor beta (RXRb), RXRB (gene 6257) (P28702 whole entry, looked up, the tested form may be a part): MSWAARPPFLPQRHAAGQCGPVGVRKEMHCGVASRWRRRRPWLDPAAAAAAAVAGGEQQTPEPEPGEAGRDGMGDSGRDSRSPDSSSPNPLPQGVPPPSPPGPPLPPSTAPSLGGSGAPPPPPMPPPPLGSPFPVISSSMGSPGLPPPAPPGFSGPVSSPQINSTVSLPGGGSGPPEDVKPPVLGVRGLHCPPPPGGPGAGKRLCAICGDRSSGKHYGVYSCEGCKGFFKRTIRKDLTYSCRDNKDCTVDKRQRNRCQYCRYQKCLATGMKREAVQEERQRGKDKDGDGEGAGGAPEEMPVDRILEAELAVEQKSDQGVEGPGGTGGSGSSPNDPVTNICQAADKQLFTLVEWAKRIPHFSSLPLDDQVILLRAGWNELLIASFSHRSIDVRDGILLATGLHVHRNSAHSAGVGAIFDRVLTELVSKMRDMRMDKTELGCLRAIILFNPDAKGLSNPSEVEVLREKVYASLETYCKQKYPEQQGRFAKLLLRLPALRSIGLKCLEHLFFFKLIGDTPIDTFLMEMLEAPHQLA
# Outline: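 Chimeric receptor-Gal4 activity was assessed in transiently transfected human HepG2 cells after 24 h exposure. Transcripts from GAL4-UAS reporters were quantified by fluorescent RT-PCR and capillary electrophoresis, with DMSO as negative control and baseline.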
# [4] = read-out: E-selectin (Homo sapiens) (UniProt P16581); test: BSK_3C_Eselectin: BioMAP Diversity Plus: 3C Assay for Eselectin Biomarker Activity (AID 2283015); details: primary human endothelial cells (HUVEC); actives raise or lower the signal;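 for outcome: cell surface E-selectin protein quantified by ELISA 24 h after dosing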
# Outline: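 Primary human umbilical vein endothelial cells (3C system), read 24 h after compound addition; E-selectin measured by ELISA. Bidirectional curve fitting against DMSO baseline; cytotoxicity by parallel SRB total-protein staining.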
# [5] = read-out: Interleukin-1 alpha (IL1a), IL1A (gene 3552); test: BSK_BE3C_IL1a: BioMAP Diversity Plus: BE3C Assay for Interleukin-1 alpha (IL1a) Biomarker Activity (AID 2283016); details: primary human bronchial epithelial cells; actives raise or lower the signal
# Outline: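 Signal from IL-1a ELISA, taken 24 h after chemical dosing of human bronchial epithelial cells, is compared with DMSO as baseline using bidirectional curve fitting.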
# [6] = read-out: Monocyte Chemoattractant Protein-1 (MCP1), CCL2 (gene 6347); test: BSK_3C_MCP1: BioMAP Diversity Plus: 3C Assay for Monocyte Chemoattractant Protein-1 (MCP1) Biomarker Activity (AID 2283017); details: primary human endothelial cells (HUVEC); actives raise or lower the signal
# Outline: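 Human umbilical vein endothelial cells (3C system) exposed to chemicals for 24 h; MCP-1 quantified by ELISA against the DMSO baseline with bidirectional fitting, and parallel SRB staining used to assess cytotoxicity.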
# [7] = read-out: Monocyte Chemoattractant Protein-1 (MCP1), CCL2 (gene 6347); test: BSK_4H_MCP1: BioMAP Diversity Plus: 4H Assay for Monocyte Chemoattractant Protein-1 (MCP1) Biomarker Activity (AID 2283018); details: primary human endothelial cells (HUVEC); actives raise or lower the signal
# Outline: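 Endothelial cells from umbilical vein were treated with test chemical, then after 24 h MCP-1 levels were quantified by ELISA; endpoint values came from bidirectional fitting with DMSO as baseline of activity.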
# [8] = read-out: Human Leukocyte Antigen - DR isotype (HLADR), HLA-DRA (gene 3122); test: BSK_3C_HLADR: BioMAP Diversity Plus: 3C Assay for Human Leukocyte Antigen - DR isotype (HLADR) Biomarker Activity (AID 2283019); details: primary human endothelial cells (HUVEC); actives raise or lower the signal;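 for outcome: ELISA of cell-surface HLA-DR on HUVEC 24 h after dosing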
# Outline: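 HUVEC monoculture, HLA-DR measured by ELISA 24 h after chemical dosing. Fitted bidirectionally against DMSO baseline; parallel SRB staining assessed cytotoxicity, with 3C proliferation read by SRB at 48 h.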
# [9] = read-out: Interleukin-8 (IL8), CXCL8 (gene 3576); test: BSK_3C_IL8: BioMAP Diversity Plus: 3C Assay for Interleukin-8 (IL8) Biomarker Activity (AID 2283020); details: primary human endothelial cells (HUVEC); actives raise or lower the signal
# Outline: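 Endothelial primary cells of human umbilical vein origin are dosed with chemical; after 24 h the IL-8 biomarker is measured by ELISA, and concentration–response is fitted in both directions versus DMSO.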
# [10] = read-out: Monokine induced gamma interferon (MIG), CXCL9 (gene 4283); test: BSK_3C_MIG: BioMAP Diversity Plus: 3C Assay for Monokine induced gamma interferon (MIG) Biomarker Activity (AID 2283021); details: primary human endothelial cells (HUVEC); actives raise or lower the signal;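 for AC50: MIG protein level measured by immunoassay in the treated endothelial cultures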
# Outline: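 Endothelial primary cells (human umbilical vein) are dosed with test chemical in the 3C system. MIG levels are measured by ELISA at 24 h and fitted in both directions relative to DMSO.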
# [11] = BSK_3C_SRB: Viability Assessment in the BioMAP Diversity Plus: 3C Assay (AID 2283023); details: primary human endothelial cells (HUVEC);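 note: fitted both ways against DMSO so a hit may be signal rise or drop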
# Outline: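 Human umbilical vein endothelial cells in the 3C system, treated 24 h. Total protein measured by 0.1% sulforhodamine B staining after 10% TCA fixation, read at 560 nm; bidirectional fit versus DMSO.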
# [12] = read-out: Matrix Metallopeptidase 1 (MMP1), MMP1 (gene 4312); test: BSK_BE3C_MMP1: BioMAP Diversity Plus: BE3C Assay for Matrix Metallopeptidase 1 (MMP1) Biomarker Activity (AID 2283024); details: primary human bronchial epithelial cells; actives raise or lower the signal
# Outline: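 MMP1 signal, measured by ELISA after a 24 h chemical exposure of human primary bronchial epithelial cells, is analysed with bidirectional fitting using DMSO as negative control.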
# [13] = BSK_3C_Vis: BioMAP Diversity Plus: 3C Assay for Morphology Visualization (AID 2283025); details: primary human endothelial cells (HUVEC);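 note: fitted both ways so gain or loss versus DMSO counts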
# Outline: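 Morphology read by light microscopy serves as a background control for the multiplexed 3C assay in human umbilical vein endothelial cells, taken 24 h after dosing, with DMSO as the negative control and bidirectional curve fitting.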
# [14] = biological target: Nuclear receptor subfamily 1 group I member 2 (Homo sapiens) (UniProt O75469); test: ATG_PXR_TRANS: Attagene TRANS-FACTORIAL HepG2 Assay for human Pregnane X Receptor (PXR) (AID 2283008; active = hit-call score of the fitted dose curve at least 0.9, where 1 is the maximum)
# Chain of Nuclear receptor subfamily 1 group I member 2 (Homo sapiens) (O75469 whole entry, looked up, the tested form may be a part): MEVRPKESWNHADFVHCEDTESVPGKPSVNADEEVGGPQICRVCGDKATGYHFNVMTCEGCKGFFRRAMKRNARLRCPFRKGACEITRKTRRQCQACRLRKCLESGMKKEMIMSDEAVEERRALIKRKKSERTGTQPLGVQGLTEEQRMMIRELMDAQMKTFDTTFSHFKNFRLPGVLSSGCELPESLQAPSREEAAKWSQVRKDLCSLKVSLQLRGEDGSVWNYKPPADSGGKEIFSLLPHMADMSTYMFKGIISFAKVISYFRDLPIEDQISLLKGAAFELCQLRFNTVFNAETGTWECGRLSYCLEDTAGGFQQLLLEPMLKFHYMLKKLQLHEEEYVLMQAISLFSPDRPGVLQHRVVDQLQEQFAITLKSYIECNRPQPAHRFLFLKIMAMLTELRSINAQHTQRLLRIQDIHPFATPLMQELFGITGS
# Outline: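 Transient HepG2 transfectants carrying multiplexed reporter transcription units; PXR activity read through a Gal4 chimera. 24 h exposure. RT-PCR/CE fluorescence; upward curve fit referenced to DMSO.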
# [15] = biological target: human Thyroid Receptor alpha (THRa1), THRA (gene 7067) (UniProt P10827); test: ATG_THRa1_TRANS: Attagene TRANS-FACTORIAL HepG2 Assay for human Thyroid Receptor alpha (THRa1) (AID 2283014; active = hit-call score of the fitted dose curve at least 0.9, where 1 is the maximum)
# Chain of human Thyroid Receptor alpha (THRa1), THRA (gene 7067) (P10827 whole entry, looked up, the tested form may be a part): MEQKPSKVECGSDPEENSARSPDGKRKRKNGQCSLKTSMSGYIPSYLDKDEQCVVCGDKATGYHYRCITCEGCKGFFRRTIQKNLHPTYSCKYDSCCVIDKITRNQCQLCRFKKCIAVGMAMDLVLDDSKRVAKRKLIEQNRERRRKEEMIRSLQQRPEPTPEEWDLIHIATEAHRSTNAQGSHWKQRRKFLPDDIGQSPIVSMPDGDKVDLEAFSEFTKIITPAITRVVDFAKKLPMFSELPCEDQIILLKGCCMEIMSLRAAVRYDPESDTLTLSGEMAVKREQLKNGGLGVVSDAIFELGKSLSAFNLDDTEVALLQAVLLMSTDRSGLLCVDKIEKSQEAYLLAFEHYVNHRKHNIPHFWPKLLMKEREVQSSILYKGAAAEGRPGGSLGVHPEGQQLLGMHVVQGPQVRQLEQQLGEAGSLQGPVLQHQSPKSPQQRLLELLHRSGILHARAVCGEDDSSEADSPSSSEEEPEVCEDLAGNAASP
# Outline: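 HepG2 cells transiently transfected with chimeric NR-Gal4 and GAL4-UAS reporter units, dosed 24 h. Reporter mRNA quantified by RT-PCR, fluorescent labeling, HpaI digestion and capillary electrophoresis; gain-of-signal fit versus DMSO.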
# [16] = biological target: human Vitamin D Receptor (VDR), VDR (gene 7421) (UniProt P11473); test: ATG_VDR_TRANS: Attagene TRANS-FACTORIAL HepG2 Assay for human Vitamin D Receptor (VDR) (AID 2283022; active = hit-call score of the fitted dose curve at least 0.9, where 1 is the maximum)
# Chain of human Vitamin D Receptor (VDR), VDR (gene 7421) (P11473 whole entry, looked up, the tested form may be a part): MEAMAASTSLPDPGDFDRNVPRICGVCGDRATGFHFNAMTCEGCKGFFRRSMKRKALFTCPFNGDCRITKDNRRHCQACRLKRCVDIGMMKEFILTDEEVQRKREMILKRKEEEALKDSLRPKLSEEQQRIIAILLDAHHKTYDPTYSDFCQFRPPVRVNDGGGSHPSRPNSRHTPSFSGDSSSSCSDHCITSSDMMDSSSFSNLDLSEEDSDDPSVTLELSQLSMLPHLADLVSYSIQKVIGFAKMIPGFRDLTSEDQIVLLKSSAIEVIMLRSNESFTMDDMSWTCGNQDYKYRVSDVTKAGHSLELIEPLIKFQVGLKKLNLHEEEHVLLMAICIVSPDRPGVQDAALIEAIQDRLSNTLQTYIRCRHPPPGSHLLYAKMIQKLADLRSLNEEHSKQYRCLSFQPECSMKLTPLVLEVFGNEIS
# Outline: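 HepG2 cells were transiently transfected with GAL4-UAS reporter units and a chimeric VDR-Gal4 construct, then dosed for 24 hours. Reporter mRNA was quantified by RT-PCR, fluorescent labeling, HpaI digestion and capillary electrophoresis; gain of signal analysed vs DMSO.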
# [17] = biological target: human RAR-related Orphan Receptor gamma (RORg), RORC (gene 6097) (UniProt P51449); test: ATG_RORg_TRANS: Attagene TRANS-FACTORIAL HepG2 Assay for human RAR-related Orphan Receptor gamma (RORg) (AID 2283011; active = hit-call score of the fitted dose curve at least 0.9, where 1 is the maximum)
# Chain of human RAR-related Orphan Receptor gamma (RORg), RORC (gene 6097) (P51449 whole entry, looked up, the tested form may be a part): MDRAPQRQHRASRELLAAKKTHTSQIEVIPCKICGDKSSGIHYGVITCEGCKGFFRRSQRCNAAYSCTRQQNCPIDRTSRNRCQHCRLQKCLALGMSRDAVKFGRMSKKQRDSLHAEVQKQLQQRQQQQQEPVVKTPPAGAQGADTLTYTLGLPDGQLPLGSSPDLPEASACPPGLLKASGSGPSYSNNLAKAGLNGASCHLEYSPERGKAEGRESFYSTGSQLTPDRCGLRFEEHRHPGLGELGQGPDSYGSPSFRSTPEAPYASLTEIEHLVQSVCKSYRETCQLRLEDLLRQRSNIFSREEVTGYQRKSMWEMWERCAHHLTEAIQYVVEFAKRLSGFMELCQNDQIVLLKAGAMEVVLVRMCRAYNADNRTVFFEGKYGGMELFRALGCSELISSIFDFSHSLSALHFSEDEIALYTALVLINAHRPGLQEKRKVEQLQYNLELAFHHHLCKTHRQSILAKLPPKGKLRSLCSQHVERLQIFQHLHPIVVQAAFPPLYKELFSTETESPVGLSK
# Outline: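 HepG2 cells transiently transfected with GAL4-UAS reporter units and chimeric RORg-Gal4 construct; after 24 h chemical exposure, reporter mRNA measured by RT-PCR with fluorescent capillary electrophoresis, gain of signal fitted against DMSO.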
# [18] = biological target: human Retinoic Acid Receptor gamma (RARg), RARG (gene 5916) (UniProt P13631); test: ATG_RARg_TRANS: Attagene TRANS-FACTORIAL HepG2 Assay for human Retinoic Acid Receptor gamma (RARg) (AID 2283009; active = hit-call score of the fitted dose curve at least 0.9, where 1 is the maximum)
# Chain of human Retinoic Acid Receptor gamma (RARg), RARG (gene 5916) (P13631 whole entry, looked up, the tested form may be a part): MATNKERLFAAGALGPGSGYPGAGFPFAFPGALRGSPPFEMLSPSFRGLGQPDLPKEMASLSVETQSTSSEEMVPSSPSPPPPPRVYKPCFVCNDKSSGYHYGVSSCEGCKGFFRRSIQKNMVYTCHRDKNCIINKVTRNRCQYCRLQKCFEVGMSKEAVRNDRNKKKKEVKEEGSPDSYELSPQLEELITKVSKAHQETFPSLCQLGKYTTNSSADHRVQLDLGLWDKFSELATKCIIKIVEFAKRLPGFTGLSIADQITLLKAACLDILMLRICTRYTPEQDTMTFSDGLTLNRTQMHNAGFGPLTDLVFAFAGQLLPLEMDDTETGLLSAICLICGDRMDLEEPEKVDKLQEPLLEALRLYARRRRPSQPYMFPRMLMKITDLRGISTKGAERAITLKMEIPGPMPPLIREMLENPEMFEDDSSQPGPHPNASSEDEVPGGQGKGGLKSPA
# Outline: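 TRANS format measured activity of exogenous NR-GAL4 fusion (RARg) in transfected HepG2 liver cells after 24 h dosing. Induced reporter RNA was detected by RT-PCR/capillary electrophoresis fluorescence, analysed in the positive direction against DMSO.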
# Chain of E-selectin (Homo sapiens) (P16581 whole entry, looked up): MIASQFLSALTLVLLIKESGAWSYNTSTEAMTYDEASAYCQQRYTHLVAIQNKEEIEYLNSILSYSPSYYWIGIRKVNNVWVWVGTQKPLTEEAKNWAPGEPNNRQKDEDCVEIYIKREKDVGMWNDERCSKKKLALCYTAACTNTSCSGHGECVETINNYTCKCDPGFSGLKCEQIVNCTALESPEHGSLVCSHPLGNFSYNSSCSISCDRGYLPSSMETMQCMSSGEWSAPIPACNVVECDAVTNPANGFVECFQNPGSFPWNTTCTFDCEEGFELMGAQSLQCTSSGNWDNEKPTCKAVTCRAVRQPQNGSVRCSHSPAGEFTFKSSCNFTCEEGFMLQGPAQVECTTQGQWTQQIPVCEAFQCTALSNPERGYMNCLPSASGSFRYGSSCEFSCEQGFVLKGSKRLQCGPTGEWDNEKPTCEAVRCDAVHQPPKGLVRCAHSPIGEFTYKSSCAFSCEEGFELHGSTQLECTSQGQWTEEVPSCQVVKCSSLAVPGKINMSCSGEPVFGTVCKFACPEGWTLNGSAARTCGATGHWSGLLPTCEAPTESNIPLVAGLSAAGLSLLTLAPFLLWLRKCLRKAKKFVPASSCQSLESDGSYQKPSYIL
smiles,measurement,setting,value
CCN(CC)CCO,outcome,[1],inactive
same,outcome,[2],inactive
same,outcome,[3],inactive
same,outcome,[4],inactive
same,outcome,[5],inactive
same,outcome,[6],inactive
same,outcome,[7],inactive
same,outcome,[8],inactive
same,outcome,[9],inactive
same,outcome,[10],inactive
same,outcome,[11],inactive
same,outcome,[12],inactive
same,outcome,[13],inactive
CC(C)(C)OOC(C)(C)CCC(C)(C)OOC(C)(C)C,outcome,[1],inactive
same,outcome,[2],inactive
same,AC50,[3],16.4 µM (active)
same,outcome,[4],inactive
same,outcome,[5],inactive
same,outcome,[6],inactive
same,outcome,[7],inactive
same,outcome,[8],inactive
same,outcome,[9],inactive
same,outcome,[10],inactive
same,outcome,[11],inactive
same,outcome,[12],inactive
same,outcome,[13],inactive
CCC[CH2][Sn]([Cl])([CH2]CCC)[CH2]CCC,AC50,[1],0.148 µM (active)
same,AC50,[14],0.927 µM (active)
same,AC50,[2],0.245 µM (active)
same,AC50,[3],0.0637 µM (active)
same,outcome,[15],inactive
same,AC50,[4],0.148 µM (active)
same,AC50,[5],0.148 µM (active)
same,AC50,[6],0.148 µM (active)
same,AC50,[7],3.62 µM (active)
same,AC50,[8],0.148 µM (active)
same,AC50,[9],0.155 µM (active)
same,AC50,[10],0.148 µM (active)
same,AC50,[16],1.92 µM (active)
same,AC50,[11],0.148 µM (active)
same,AC50,[13],5.57 µM (active)
c1ccc(NNc2ccccc2)cc1,outcome,[1],inactive
same,outcome,[14],inactive
same,outcome,[17],inactive
same,outcome,[2],inactive
same,AC50,[3],100 µM (active)
same,outcome,[15],inactive
same,outcome,[4],inactive
same,outcome,[5],inactive
same,outcome,[6],inactive
same,outcome,[7],inactive
same,outcome,[8],inactive
same,outcome,[9],inactive
same,outcome,[10],inactive
same,outcome,[16],inactive
same,outcome,[11],inactive
same,outcome,[12],inactive
same,outcome,[13],inactive
C[N+](C)(C)CC1CO1 (centres undefined),outcome,[1],inactive
same,outcome,[15],inactive
same,outcome,[4],inactive
same,outcome,[5],inactive
same,outcome,[6],inactive
same,outcome,[7],inactive
same,outcome,[8],inactive
same,outcome,[9],inactive
same,outcome,[10],inactive
same,outcome,[11],inactive
same,outcome,[12],inactive
same,outcome,[13],inactive
OCCOCCO,outcome,[1],inactive
same,outcome,[17],inactive
same,outcome,[2],inactive
same,outcome,[3],inactive
same,outcome,[4],inactive
same,outcome,[6],inactive
same,outcome,[7],inactive
same,outcome,[8],inactive
same,outcome,[9],inactive
same,outcome,[10],inactive
same,outcome,[11],inactive
same,outcome,[13],inactive
Oc1ccc2ccc3cccc4ccc1c2c34,AC50,[1],24.6 µM (active)
same,outcome,[18],inactive
same,outcome,[17],inactive
same,outcome,[2],inactive
same,AC50,[3],43.3 µM (active)
same,AC50,[4],29.9 µM (active)
same,AC50,[5],32.4 µM (active)
same,AC50,[6],29.7 µM (active)
same,AC50,[7],14.2 µM (active)
same,AC50,[8],26.6 µM (active)
same,AC50,[9],32.8 µM (active)
same,AC50,[10],37.6 µM (active)
same,outcome,[16],inactive
same,AC50,[11],30 µM (active)
same,AC50,[13],37.5 µM (active)
Nc1ccc([N+](=O)[O-])cc1,outcome,[1],inactive
same,outcome,[17],inactive
same,outcome,[2],inactive
same,outcome,[3],inactive
same,outcome,[15],inactive
same,outcome,[4],inactive
same,outcome,[6],inactive
same,outcome,[7],inactive
same,outcome,[8],inactive
same,outcome,[9],inactive
same,outcome,[10],inactive
same,outcome,[16],inactive
same,outcome,[11],inactive
same,outcome,[12],inactive
same,outcome,[13],inactive
c1ccc2c(c1)oc1ccccc12,outcome,[1],inactive
same,outcome,[15],inactive
same,outcome,[4],inactive
same,outcome,[5],inactive
same,outcome,[6],inactive
same,outcome,[7],inactive
same,outcome,[8],inactive
same,outcome,[9],inactive
same,outcome,[10],inactive
same,outcome,[11],inactive
same,outcome,[12],inactive
same,outcome,[13],inactive
